From PubChem BioAssay AID1159580 (chemical genetic matrix, 2015)
Among all 5,500 compounds or so, about 2,000 (36%) were called active. About 18% were inconclusive and are not listed. Cut-off read from the data, not from the text of the source: active = normalized growth mostly below about 0.91 (no sharp cut-off); inconclusive = no clear call, values can overlap the other calls; inactive = mostly above about 0.92. The list shows a part of the results.

Experiment: chemical genetic growth profiling, strain panel (AID 1159580);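 note: tested at 20 µM; growth read once vehicle control cultures reached saturation at 30 °C; 1 = growth at the plate median or of vehicle wells; lower values mean less growth of the strain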
Conditions: S. cerevisiae deletion strains, growth OD

Measured: normalized growth

COc1ccc2c(c1OC)C(=O)O[C@@H]2[C@H]1c2c(cc3c(c2OC)OCO3)CCN1C
inactive: locus YAL040C, strain CLN3, hits give low values 0.984 | locus YCL061C, strain MRC1 (second series), hits give low values 1 | locus YDR150W, strain NUM1, hits give low values 1 | locus YDR363W, strain ESC2, hits give low values 0.998 | locus YER002W, strain NOP16, hits give low values 0.985 | locus YGR229C, strain SMI1, hits give low values 0.998 | locus YJR075W, strain HOC1, hits give low values 1 | locus YMR307W, strain GAS1, hits give low values 0.991 | locus YNL153C, strain GIM3, hits give low values 1.01 | locus YNL175C, strain NOP13, hits give low values 1 | locus YNL197C, strain WHI3, hits give low values 1.01 | locus YNL224C, strain SQS1, hits give low values 1 | locus YNL322C, strain KRE1, hits give low values 0.994 | locus YOR083W, strain WHI5 (second series), hits give low values 1.01 | locus YPL055C, strain LGE1, hits give low values 0.99
